Hits are enriched below; roughly 2.4% of the tested compounds scored in any of these assays.
D2 ag-1 = HTS Assay for Allosteric Agonists of the Human D2 Dopamine Receptor: Primary Screen for Agonists; HEK293 T-REx D2 cells, calcium flux agonist mode; activation, % at 2 µM; 340,000 tested, 0.53% active; D(2) dopamine receptor (Homo sapiens), P14416;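 active means activation over 3 SD above normal in the single-dose calcium agonist read, cut at about 30% in these data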
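HEK293 Trex D2 cells, tetracycline-induced, o/n 30 C 5% CO2; no-wash Ca dye, RT 30–90 min; 10-cycle baseline, 23 nl cpd added, kinetic Ca read 180 s; agonist hits = positive Ca response.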
D2 ag-2 = Beta-Arrestin HTS for Positive Allosteric Modulators of the Human D2 Dopamine Receptor: Agonists; DiscoveRx PathHunter D2 beta-arrestin, luminescence, 90 min; 100% = 57 uM dopamine signal; activation, % (concentration not given with the values); 360,000 tested, 0.084% active; AID 624465, 2012; in the data active means activation above about 40%; inconclusive means between about 15% and that limit
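DiscoveRx PathHunter D2 beta-arrestin cells (2,100/well) attached overnight, then compound-stimulated 90 min at 37 C in HBSS/10 mM HEPES/0.1% Tween-20 buffer; beta-galactosidase complementation read by luminescence after 1 h at ambient temperature. Dopamine 57 uM final (EC100) as control.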
D2 PAM-1 = HTS Assay for Positive Allosteric Modulators of the Human D2 Dopamine Receptor: Primary Screen for Potentiators; HEK293 T-REx D2, calcium flux, EC20 dopamine potentiation; D(2) dopamine receptor (Homo sapiens), P14416; 340,000 tested, 0.34% active; potentiation, % at 10 µM;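 active means potentiation over 3 SD above the plate norm, cut at about 30% in these data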
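Potentiation of an EC20 dopamine calcium response measured kinetically over 180 s, after a preceding 180 s compound-only read flagging agonists. Cells: inducible Hek293 Trex D2 line, 4000/well, cultured overnight at 30 C before dye loading.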
D2 antagonist = HTS Assay for Allosteric Antagonists of the Human D2 Dopamine Receptor: Primary Screen for Antagonists | HEK293 TREx D2 cells, calcium flux, dopamine EC80 | inhibition, % at 10 µM | D(2) dopamine receptor (Homo sapiens), P14416 | 340,000 tested, 2% active; in the data active means inhibition above about 30%; inactive means below that, where a call was filed
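Antagonism is scored as inhibition of an EC80 dopamine-evoked calcium signal in a force-coupled, tetracycline-inducible HEK293 T-REx D2 line, with compound present 180 s before agonist.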
D2 PAM-2 = Beta-Arrestin HTS for Positive Allosteric Modulators of the Human D2 Dopamine Receptor: Potentiators. DiscoveRx D2 beta-arrestin cells, luminescence, 90 min; 100% = 57 uM dopamine signal. 360,000 tested, 0.23% active. potentiation, % (no concentration beside the values). D(2) dopamine receptor (Homo sapiens), P14416. AID 624464, 2012; in the data active means potentiation above about 50%; inconclusive means mostly about 30% to 49%
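PathHunter D2 cells, attached overnight at 37 deg C, received compound in DMSO plus dopamine at EC20 (50 nM final) for 90 min at 37 deg C. Beta-arrestin recruitment was read as luminescence after 1 h with detection reagent at ambient temperature.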
D3 arrestin ag = qHTS of D3 Dopamine Receptor Agonist: D3 Dopamine Receptor B-arrestin Agonist Confirmatory Assay; 2,300 tested, 4% active; Potency, µM (titrated, usually from 76.9 µM), usual class: activators; shares compounds with D2 ag-1; DiscoveRx D3 beta-arrestin cells, luminescence, 90 min; further: nearly all actives have a fitted effect of over 70% in size
Target sequence (P35462 whole entry, looked up): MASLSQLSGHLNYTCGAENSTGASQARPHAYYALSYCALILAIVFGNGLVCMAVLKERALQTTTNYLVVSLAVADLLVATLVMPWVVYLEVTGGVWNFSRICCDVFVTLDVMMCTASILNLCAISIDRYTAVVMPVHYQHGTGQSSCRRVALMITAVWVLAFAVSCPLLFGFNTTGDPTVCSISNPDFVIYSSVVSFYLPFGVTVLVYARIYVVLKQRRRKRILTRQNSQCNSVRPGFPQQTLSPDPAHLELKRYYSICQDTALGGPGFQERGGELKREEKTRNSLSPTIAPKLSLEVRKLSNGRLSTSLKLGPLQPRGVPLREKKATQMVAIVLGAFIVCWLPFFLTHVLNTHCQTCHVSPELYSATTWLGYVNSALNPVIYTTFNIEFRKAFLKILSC
D2 ag-3 = qHTS of D3 Dopamine Receptor Agonist: D2 Dopamine Receptor B-arrestin Agonist Counterscreen. shares compounds with D2 ag-1. DiscoveRx PathHunter D2 beta-arrestin, luminescence, 90 min; response scale: percent relative to full dopamine signal. Potency, µM (top dose mostly 76.9 µM), hits mostly activators. 2,300 tested, 5.9% active; further: nearly all actives have a fitted effect of over 70% in size
Numbers stand for hits; – = inactive; ? = inconclusive; · = no result given. Unless noted, the call rests on the fitted dose curve; in most records, active means well fitted activation curve with a large enough effect; inconclusive means small, poorly fitted or top-dose-only effect; inactive means flat fitted curve, though single readings scatter.

SMILES	D2 ag-1	D2 ag-2	D2 PAM-1	D2 antagonist	D2 PAM-2	D3 arrestin ag	D2 ag-3
CC1(C)OC2OC3C(CNCCO)OC(c4ccccc4)OC3C2O1 (centres undefined)	·	–	·	·	–	·	·
O=C(c1ccco1)N1CCCN(C(=O)c2ccco2)CC1	–	–	–	–	–	·	·
COc1ccc2c(c1)CC(N1CCN(C)CC1)c1cc(OC)ccc1S2 (centres undefined)	·	–	·	·	–	·	·
COc1ccc(/C=N/NC(=O)c2nnn(-c3nonc3N)c2-c2cccc(OC)c2)cc1	–	–	–	34	–	–	–
O=S(=O)(CC(O)(c1ccccc1)c1ccccc1)CC(O)(c1ccccc1)c1ccccc1	·	–	·	·	–	·	·
C/C=C\C=C/C(=O)Nc1cccc(C2=NOC3(C2)C[C@@H](C(N)=O)N(C(=O)C2(C)CC2)C3)c1 (some centres undefined)	–	–	–	–	–	·	·
Cn1c(=O)cc(OCC(=O)NCCCN2CCN(c3ccccc3F)CC2)c2ccccc21	86.2	45.1	–	78.2	?	–	?
CS(=O)(=O)NC1CCN(Cc2ccccc2)CC1	–	–	–	–	–	·	·
Cc1cc(C)nc(-n2ncc3c2CC(c2ccccc2)CC3=O)n1 (centres undefined)	48	–	–	–	–	–	–
C/C=C(\C)CN1CCN(c2ccccc2)CC1	79	–	–	75	–	–	–
COC(=O)/C(=C/c1cccc([N+](=O)[O-])c1)NC(=O)c1ccc(OC)cc1	–	–	–	–	–	·	·
CCOC(=O)C1CCN(Cc2ccc(OC)cc2OC)CC1	–	–	–	–	–	·	·
COc1cc(C(=O)OCc2cccc(OC)c2OC)ccc1OCC(=O)N1CCOCC1	–	–	–	–	–	–	–
CCCN1CCc2c(sc(NC(=O)c3ccc(S(=O)(=O)N4CCN(C(=O)OCC)CC4)cc3)c2C(N)=O)C1	47	–	–	–	–	–	–
C=CCn1c(SC(C)C(=O)c2c(N)n(C)c(=O)n(C)c2=O)nnc1-c1ccoc1C (centres undefined)	32	–	–	–	–	–	–
O[C@@H]1CN(Cc2ccc(-n3cccn3)cc2)CC[C@H]1N1CCN(c2ccccc2F)CC1	65	–	–	39	–	–	?
COc1ccccc1N(CC(=O)Nc1cc(C)cc(C)c1)S(C)(=O)=O	–	·	–	·	·	·	·
CN(c1ccc(C(=O)N2CCN(Cc3ccccc3)CC2)cc1)S(=O)(=O)c1ccc(Cl)cc1	65	?	–	90	–	–	?
CC1=C(C(=O)N(C(C)C)C(C)C)CC(CC(=O)NCCN2CCOCC2)C(=O)N1Cc1ccc(C(C)(C)C)cc1 (centres undefined)	·	–	·	·	–	·	·
COc1ccccc1CNC(=O)CCCCn1c(=O)c2ccccc2n(Cc2ccccc2C)c1=O	–	·	–	·	·	·	·
O=C(NCCNS(=O)(=O)c1ccccc1)c1ccc([N+](=O)[O-])cc1	58	–	–	–	–	–	–
COc1cc([C@@H]2OC[C@@H]3[C@H]2CO[C@@H]3c2ccc3c(c2)OCO3)ccc1O	·	–	·	·	–	·	·
CC(=O)Nc1cccc(NC(=O)CSc2nc(C3CC3)nc3ccccc23)c1	–	–	–	34	–	–	–
COc1ccc(-c2c(C#Cc3ccsc3)c3cc(-c4ccc5c(c4)OCO5)ccc3n2C)cc1	–	–	–	–	–	–	–
COc1ccc2nc3sc(C(=O)NCCN4CCc5ccccc5C4)cc3cc2c1	66	?	–	53	–	–	?
SMILES	D2 ag-1	D2 ag-2	D2 PAM-1	D2 antagonist	D2 PAM-2	D3 arrestin ag	D2 ag-3
CCOC(=O)C1CCN(CC(=O)Nc2c(C(=O)OC)[nH]c3cccc(C)c23)CC1	–	–	–	–	–	–	–
Cn1cc(CNCc2ccc(-n3cccn3)cc2)c(-c2ccccc2F)n1	45.5	?	–	44.2	–	–	?
CCC(=O)N1CCCc2cc(S(=O)(=O)N3CCC(C(=O)Nc4ccccc4CC)CC3)ccc21	–	·	–	·	·	·	·
CC(=O)Nc1ccc(OCC(O)CN2CCN(S(=O)(=O)c3ccc(NC(C)=O)cc3)CC2)cc1 (centres undefined)	–	–	–	–	–	·	·
CCCSc1nc2sc3c(c2c(=O)n1-c1ccc(C)c(Cl)c1)CCN(C(C)=O)C3	–	·	–	·	·	·	·
Cc1cc(NC(=O)NCc2ccc3c(c2)CCN3C(=O)c2ccccc2)ccc1Br	–	·	–	·	·	·	·
Cc1ccc2nc(N(Cc3cccnc3)C(=O)c3ccco3)sc2c1	–	·	–	·	·	·	·
O=S(=O)(c1ccc(Br)cc1)N1CCCN(Cc2ccccc2F)CC1	41	–	–	–	–	–	–
OC(COc1ccc(CNCc2cccnc2)cc1)CN1CCc2ccccc2C1 (centres undefined)	54	–	–	49	–	–	–
Cc1ccc(S(=O)(=O)N(C)Cc2nc(-c3ccccn3)no2)cc1	–	–	–	–	–	·	·
CCc1ccccc1NC(=O)c1ccc2c(c1)N(Cc1cc(C)ccc1C)C(=O)c1ccccc1S2(=O)=O	–	·	–	·	·	·	·
O=C(NCc1ccc(F)cc1)c1ccc2c(c1)nc1n2CCCCC1	–	·	–	·	·	·	·
CCc1ccc(-c2nc(SCC(=O)NCC3CCCO3)c(-c3ccc(C)cc3)[nH]2)cc1 (centres undefined)	–	·	–	·	·	·	·
O=C(c1ccc(N2CCOCC2)c([N+](=O)[O-])c1)N1CCN(Cc2ccccc2)CC1	60	–	–	–	–	–	–
COc1ccc(OC)c(S(=O)(=O)NCc2cn3ccsc3n2)c1	–	–	–	–	–	–	–
COc1cccc(CC(=O)Nc2ccccc2C(=O)N2CCOCC2)c1	–	–	–	–	–	·	·
CCCN(CC1CC1)C(=O)COC(=O)c1oc2c(F)cccc2c1C	43	?	–	41	–	–	?
O=C(Nn1cnc2ccccc2c1=O)c1ccc(Br)cc1	43	–	–	–	–	–	–
COc1cccc(-c2nc(SCC(=O)NC3CCCC3)c(-c3ccc(F)cc3)[nH]2)c1	·	·	–	·	·	·	·
Cc1c(C2=CCN(S(=O)(=O)c3ccc(CC(C)C)cc3)CC2)c2ccccc2n1CC(=O)N1CCCC1	–	·	–	·	·	·	·
